Measurements: PubChem BioAssay AID651789 (National Center for Advancing Translational Sciences (NCATS), 2012)
Inconclusive results are not listed. Where a call stands in place of a potency, no number is given. Activity calls are given as the source filed them. Calls come from the whole dose curve; as a rule, active = well fitted inhibition curve with a large enough effect; inconclusive = small, poorly fitted or top-dose-only effect; inactive = no such curve, though single readings can be large or run the other way.

test: Acumen qHTS Assay for Inhibitors of the mTORC1 Signaling Pathway in WT MEF Cells: Hit Validation; conditions: Acumen imaging; series mostly up to 37.3 µM; note: nearly all actives have a fitted effect of over 60% in size
Procedure, shortened: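 Read-out is immunofluorescent phospho-rpS6 (Ser235/236) normalised to PI-stained cell number, reported as % active cells using a 7.5 nM rapamycin threshold. Cells: WT or Tsc2-/-, p53-/- MEFs, compound-exposed 24 h at 37C; PI count also tracks viability.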
Potency is the fitted concentration of half-maximal effect.

| Compound | Potency |
| --- | --- |
| COc1ccc(-c2[nH]nc3nc(-c4cc(OC)c(OC)c(OC)c4)cc(C(=O)O)c23)cc1 | inactive |
| CCOC(=O)Cc1ccc(NC(=O)n2ncc3cc(Cl)ccc32)cc1 | inactive |
| COc1ccc(NC(=O)CSc2nc3ccccc3nc2N2CCC(C)CC2)cc1 | inactive |
| Cc1oc2c(cc(NS(=O)(=O)c3ccc(C(C)C)cc3)c3ccccc32)c1C(=O)OCc1ccccc1 | inactive |
| COc1ccc2c(CNCCc3cccs3)c(C(=O)O)n(Cc3ccc(F)cc3Cl)c2c1 | inactive |
| CCN1CCOC(=O)C1CC(=O)Nc1cc(C)ccc1OC (stereo not given) | 16.5 µM (active) |
| CCOC(=O)C(Cc1c[nH]c2ccccc12)NC(=O)COc1ccc(Cl)cc1 (stereo not given) | inactive |
| Cc1ccc2nc(/C(C#N)=C/c3ccc(-c4ccc(F)cc4F)o3)[nH]c2c1 | 4.14 µM (active) |
| CCOc1ccc(C(=O)NCCc2sc(-c3ccc(C)cc3)nc2C)cc1 | inactive |
| CN1CCN(C2(CNC(=O)c3ccc(C(C)(C)C)cc3)CCCCC2)CC1 | inactive |
| COc1ccc(C(=O)N2CCN(C(=O)COc3ccc(Br)cc3)CC2)cc1OC | inactive |
| C#CC(C)(CC)NC(=O)Cn1nnc(-c2ccc(OCc3c(F)cccc3Cl)cc2)n1 (stereo not given) | inactive |
| Cc1nnc(C(=O)NC(C)(C)c2nc(C(=O)NCc3ccc(F)cc3)c(O)c(=O)n2C)o1 | inactive |
| Cc1oc(-c2ccccc2F)nc1Cn1c(SCc2cccc(Cl)c2)nc2ccncc21 | inactive |
| COc1ccc(-c2ccc(CCC(=O)O)n2-c2ccccc2O)cc1 | inactive |
| COc1cc(C(=O)N(CCCN(C)C)c2nc3c(OC)cccc3s2)cc(OC)c1OC | inactive |
| CCc1nnc(NC(=O)c2nc(S(=O)(=O)Cc3cccc(C)c3)ncc2Cl)s1 | 5.21 µM (active) |
| CC(C)(C)c1ccc(-c2nc(S(=O)(=O)c3ccccc3)c(N3CCOCC3)o2)cc1 | inactive |
| CCOc1ccc(-c2cnc(NCc3ccc(C(F)(F)F)cc3)n2C)cc1 | inactive |
| Cc1c(C2=CCN(S(=O)(=O)c3ccc(Br)cc3)CC2)c2ccccc2n1CC(=O)N1CCCC1 | inactive |

| Compound | Potency |
| --- | --- |
| FC(F)(F)c1cccc(Nc2c3c(nc4ccc(Cl)cc24)CCC3)c1 | 16.5 µM (active) |
| O=C(Nc1ccc2nc(SCC(=O)N3CCCc4ccccc43)sc2c1)c1ccccc1F | inactive |
| CCCSc1oc(-c2ccco2)nc1S(=O)(=O)c1ccc(Br)cc1 | inactive |
| CCOc1cc(C2CC(=O)Nc3cc4c(cc32)OCCO4)ccc1O (stereo not given) | inactive |
| CCOC(=O)c1cnc2ccc(OCC)cc2c1NCCc1ccc(OC)c(OC)c1 | inactive |
| Cc1ccc(Nc2nnc(-c3ccc(C)c(S(=O)(=O)N4CCOCC4)c3)c3ccccc23)c(C)c1 | inactive |
| CC1CCCCN1c1nnc(NC(=O)Nc2ccccc2F)s1 (stereo not given) | inactive |
| NC(=O)c1ccc(-c2nc(-c3ccc4c(c3)OCO4)c(-c3ccccn3)[nH]2)cc1 | inactive |
| CCSc1oc(-c2ccc(F)cc2)nc1S(=O)(=O)c1ccc(C)cc1 | inactive |
| O=C(CC(NCc1cccnc1)C(=O)O)Nc1ccc(O)cc1 (stereo not given) | inactive |
| COc1ccc(-c2n[nH]c3c2C(c2ccc(O)cc2)N(c2ccc(Br)cc2)C3=O)cc1 (stereo not given) | inactive |
| COc1cc(CNc2ccc3c(c2)ncn3C(C)C)cc(OC)c1OC | inactive |
| COc1ccccc1NC(=O)C1=C(C)Nc2nc(SCc3ccccc3)nn2C1c1cccs1 (stereo not given) | inactive |
| Cn1ccc2c(OCC(=O)Nc3ccc(OC(F)(F)F)cc3)cccc2c1=O | inactive |
| O=C(Nc1cccc(NC(=O)c2ccccc2Cl)c1)c1cccc(Br)c1 | inactive |
| COc1cc(-c2ccno2)ccc1S(=O)(=O)N1CCN(c2cc(C)ccc2C)CC1 | inactive |
| Cc1cccc(-n2cnc3cc(C(=O)NC4CCCCCC4)ccc32)c1 | 5.21 µM (active) |
| Cc1ccc(Nc2nc(C(N)=O)c(NC(=O)c3ccccc3Br)s2)cc1 | 3.69 µM (active) |
| CC(C)(C)c1ccc(S(=O)(=O)N2CCC(c3ccncc3)CC2)cc1 | inactive |
| CCCOCc1cc(CN2CCN(c3ccccc3OC)CC2)c(O)c2ncccc12 | 1.47 µM (active) |
